From the supplement of paper PMC4466140

B1: unnamed (peptide)
chain: RFKRHRLEFPFNESE

Target: AgAbp1
Test: SPOT peptide array binding signal intensity (averaged, normalized) (arbitrary units (background-subtracted, floor 0; scale differs between SH3 domains)); higher = stronger binding of the SH3 domain to the peptide
Summary of the method: (§1)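 Peptides were synthetic 15-mers on cellulose membranes, with every cysteine replaced by serine. They were incubated overnight at 4°C with GST-SH3 domains from four yeast species at 10 μg/ml in TBS-based blocking buffer. Binding signal, the replicate-averaged normalized and background-subtracted spot intensity, is in arbitrary units that differ between domains.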

Row | Binder | SPOT peptide array binding signal intensity
1 | B1 | 154

Target: AgBbc1
Test: as above
Summary of the method: as §1

Row | Binder | SPOT peptide array binding signal intensity
2 | B1 | 38.5

Target: AgBem1-D1
Test: as above
Summary of the method: as §1

Row | Binder | SPOT peptide array binding signal intensity
3 | B1 | 120

Target: AgBzz1-D1
Test: as above
Summary of the method: as §1

Row | Binder | SPOT peptide array binding signal intensity
4 | B1 | 58

Target: AgBzz1-D2
Test: as above
Summary of the method: as §1

Row | Binder | SPOT peptide array binding signal intensity
5 | B1 | 71

Target: AgCyk3
Test: as above
Summary of the method: as §1

Row | Binder | SPOT peptide array binding signal intensity
6 | B1 | ≤ 0

Target: AgFus1
Test: as above
Summary of the method: as §1

Row | Binder | SPOT peptide array binding signal intensity
7 | B1 | 378

Target: AgHof1
Test: as above
Summary of the method: as §1

Row | Binder | SPOT peptide array binding signal intensity
8 | B1 | 28

Target: AgHse1
Test: as above
Summary of the method: as §1

Row | Binder | SPOT peptide array binding signal intensity
9 | B1 | 929

Target: AgLsb1
Test: as above
Summary of the method: as §1

Row | Binder | SPOT peptide array binding signal intensity
10 | B1 | 1.5

Target: AgLsb4
Test: as above
Summary of the method: as §1

Row | Binder | SPOT peptide array binding signal intensity
11 | B1 | 78

Target: AgMyo5
Test: as above
Summary of the method: as §1

Row | Binder | SPOT peptide array binding signal intensity
12 | B1 | 0.75

Target: AgNbp2
Test: as above
Summary of the method: as §1

Row | Binder | SPOT peptide array binding signal intensity
13 | B1 | 37

Target: AgRvs167
Test: as above
Summary of the method: as §1

Row | Binder | SPOT peptide array binding signal intensity
14 | B1 | 5.33

Target: AgSho1
Test: as above
Summary of the method: as §1

Row | Binder | SPOT peptide array binding signal intensity
15 | B1 | 46

Target: AgSla1-D1-D2
Test: as above
Summary of the method: as §1

Row | Binder | SPOT peptide array binding signal intensity
16 | B1 | 98

Target: AgSla1-D3
Test: as above
Summary of the method: as §1

Row | Binder | SPOT peptide array binding signal intensity
17 | B1 | 8

Target: CaAbp1-D1
Test: as above
Summary of the method: as §1

Row | Binder | SPOT peptide array binding signal intensity
18 | B1 | 759

Target: CaAbp1-D2
Test: as above
Summary of the method: as §1

Row | Binder | SPOT peptide array binding signal intensity
19 | B1 | 598

Target: CaBbc1
Test: as above
Summary of the method: as §1

Row | Binder | SPOT peptide array binding signal intensity
20 | B1 | 107

Target: CaBem1-D1
Test: as above
Summary of the method: as §1

Row | Binder | SPOT peptide array binding signal intensity
21 | B1 | 164

Target: CaBzz1-D1
Test: as above
Summary of the method: as §1

Row | Binder | SPOT peptide array binding signal intensity
22 | B1 | 34.5

Target: CaBzz1-D2
Test: as above
Summary of the method: as §1

Row | Binder | SPOT peptide array binding signal intensity
23 | B1 | 34.8

Target: CaCyk3
Test: as above
Summary of the method: as §1

Row | Binder | SPOT peptide array binding signal intensity
24 | B1 | 3

Target: CaFus1
Test: as above
Summary of the method: as §1

Row | Binder | SPOT peptide array binding signal intensity
25 | B1 | 608

Target: CaHof1
Test: as above
Summary of the method: as §1

Row | Binder | SPOT peptide array binding signal intensity
26 | B1 | 1.5

Target: CaHse1
Test: as above
Summary of the method: as §1

Row | Binder | SPOT peptide array binding signal intensity
27 | B1 | 16

Target: CaLsb1
Test: as above
Summary of the method: as §1

Row | Binder | SPOT peptide array binding signal intensity
28 | B1 | ≤ 0

Target: CaLsb4
Test: as above
Summary of the method: as §1

Row | Binder | SPOT peptide array binding signal intensity
29 | B1 | 31

Target: CaMyo5
Test: as above
Summary of the method: as §1

Row | Binder | SPOT peptide array binding signal intensity
30 | B1 | 13.2

Target: CaNbp2
Test: as above
Summary of the method: as §1

Row | Binder | SPOT peptide array binding signal intensity
31 | B1 | 342

Target: CaRvs167
Test: as above
Summary of the method: as §1

Row | Binder | SPOT peptide array binding signal intensity
32 | B1 | 25.7

Target: CaRvs167-3
Test: as above
Summary of the method: as §1

Row | Binder | SPOT peptide array binding signal intensity
33 | B1 | 211

Target: CaSho1
Test: as above
Summary of the method: as §1

Row | Binder | SPOT peptide array binding signal intensity
34 | B1 | 939

Target: CaSla1-D1-D2
Test: as above
Summary of the method: as §1

Row | Binder | SPOT peptide array binding signal intensity
35 | B1 | 7

Target: CaSla1-D3
Test: as above
Summary of the method: as §1

Row | Binder | SPOT peptide array binding signal intensity
36 | B1 | 4

Target: ScAbp1
Test: as above
Summary of the method: as §1

Row | Binder | SPOT peptide array binding signal intensity
37 | B1 | 236
